This passage reports growth results from PubChem BioAssay (NCI).

What all share (experiment): NCI-60 one-dose screen, 48 h (100 = growth as untreated, 0 = no growth, -100 = all killed)
Settings in all cases: 10 µM unless noted

In assay [1] the test system is NCI-H23 lung.
In assay [2] the test system is NCI-H226 lung.
For assay [3], the system named is NCI-H322M lung.
The subject of assay [4] is HOP-62 NSCLC.
The subject of assay [5] is NCI-H460 lung.
The subject of assay [6] is HOP-92 NSCLC.
The subject of assay [7] is NCI-H522 lung.
The test system of assay [8] is A549/ATCC NSCLC.
For assay [9], the system named is 786-0 renal.
Assay [10] deals with COLO 205 colon.
The subject of assay [11] is DU-145 prostate.
In assay [12] the test system is K-562 leukemia.
The test system of assay [13] is MALME-3M melanoma.
For assay [14], the system named is MDA-MB-231 breast.
For assay [15], the system named is RXF 393 renal.
Assay [16] deals with SF-268 CNS.
Assay [17] has as its system SF-295 CNS.
Assay [18] concerns SF-539 CNS.
The test system of assay [19] is UACC-257 melanoma.
Assay [20] relates to M14 melanoma.

SMILES strings stand for the structures. “And” between values parts separate entries of the source, which are not always exact repeats. Equal values may be shown once. This is part of a sample that, as a whole, favours compounds with a hit. Of some 83,000 tested, about 20% had one in any assay.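 Single-concentration screen, 48 h exposure, 96-well plates. Endpoint: percent growth. Below 10 = active.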 Unmarked numbers belong to inactive results. The source made the active and inactive calls.

For the compound `CC(CN(C)C)CN1c2ccccc2Sc2ccccc21` (stereo not given), the growth in [1] was 88.9% and 86% and 86.6%; in [2], 132% and 112%; in assay [3], 73.1% and 83.9% and 65.2%; in assay [4] it was 92.2% and 78.2% and 80.8%; in [5] it was 95% and 94.3% and 93.5%; in assay [6], 21.4%. Besides, the growth in assay [7] is 81.1% and 116% and 87.2%; in [8] it was 91.8% and 103% and 91.5%; in [9], 59.5% and 45% and 69.1%; in assay [10], 48.4% and 84.5% and 85%; in assay [11], 97.3% and 111% and 90%; in assay [12] it was 67.2% and 72.1% and 49.8%. For the same compound, the growth is 81.7% and 101% and 95.8% in assay [13]; 62% and 90% in assay [14]; 53.3% and 86.1% and 70.7% in assay [15]; 90.8% and 91.7% and 78.1% in [16]; 88% and 35.8% and 92% in assay [17]; 91.7% and 81.9% in assay [18]. Also, the growth is 65.1% and 110% and 92.1% in [19]; 47.9% and 81.3% and 75.8% in [20].

Consider `COc1ccc(/C=N/Nc2nc3ccccc3s2)cc1`, for which the growth in assay [1] is 105%; in [2] it was 99.4%; in [3] it was 86.7%; in assay [4] it was 91.9%; in [5], 97.3%; in [6], 81.6%. Besides, the growth in assay [7] is 89%; in assay [8] it was 93.9%; in assay [9] it was 111%; in assay [10] it was 84.1%; in assay [11], 105%; in [12] it was 93.2%. The growth in assay [13] was 44.2%; in assay [14] it was 86%; in assay [15], 97.5%; in [16], 106%; in assay [17], 97.1%; in [18], 94%. The growth in assay [19] is 103%; in assay [20], 87.7%.

In the case of `O=[N+]([O-])c1ccc(N2CCN=N2)cc1`, the growth is 99.6% in assay [1]; 96% in [2]; 88% in assay [3]; 82.9% in assay [4]; 98.9% in assay [5]; 89% in [6]. Also, the growth in assay [7] was 78.8%; in assay [8], 82.2%; in [9] it was 84.8%; in assay [10] it was 92.7%; in assay [11], 88.2%; in [12], 63.6%. For the same compound, the growth in assay [13] is 106%; in [14] it was 80.4%; in assay [15], 109%; in assay [16] it was 85.8%; in assay [17], 97.1%; in assay [18], 93.4%. Moreover, the growth in [19] is 91.5%; in assay [20], 82.7%.

For the compound `CCOC(=O)CN1CCC(C(=O)OCC)CC1`, the growth in assay [1] is 102%; in assay [2], 107%; in assay [3] it was 124%; in assay [4] it was 98.9%; in assay [5] it was 108%; in [6], 92.3%. Besides, the growth in assay [7] is 96.1%; in [8], 103%; in assay [9], 109%; in assay [10], 112%; in assay [11], 118%; in assay [12], 118%. Moreover, the growth was 111% in assay [13]; 103% in assay [14]; 127% in [15]; 113% in assay [16]; 119% in assay [17]; 117% in [18]. Further, the values for the growth in [19] and in assay [20] were 110% and 105%, respectively.

In the case of `O=C1C=CC(n2cc(F)c(=O)[nH]c2=O)O1` (stereo not given), the growth was 65.2% in assay [1]; 86% in [2]; 67.4% in assay [3]; 79.5% in assay [4]; 19.4% in assay [5]; 112% in assay [6]. Also, the growth is 76.2% in assay [7]; 50.7% in assay [8]; 70.9% in assay [9]; 59.4% in assay [10]; 61% in [11]; 52.1% in assay [12]. Besides, the growth in assay [13] was 58.9%; in assay [14], 98.8%; in assay [15], 99%; in assay [16], 85.8%; in [17], 94.5%; in assay [18] it was 8.79% (active). For the same compound, the growth was 90.4% in assay [19] and 70.7% in assay [20].

For `COc1ccc(C(=O)C(O)c2ccc(OC)cc2)cc1` (stereo not given), the growth in assay [1] is 98.4% and 92.7%; in [2] it was 92.5% and 96.2%; in [3], 96.6% and 102%; in [4], 109% and 108%; in assay [5], 104% and 105%; in assay [6], 96.2%. The growth in [7] is 102%; in assay [8], 109% and 103%; in assay [9], 103%; in assay [10], 110% and 108%; in assay [11], 110% and 103%; in assay [12], 101% and 103%. The growth in assay [13] is 92.2% and 103%; in assay [14], 104% and 112%; in [15], 125% and 103%; in assay [16], 103% and 101%; in assay [17], 104% and 107%; in assay [18], 105% and 103%. Also, the growth was 104% and 101% in assay [19]; 101% and 99.9% in [20].

Turning to `CCOC(=O)C1=CC(=O)CC(C)(C)O1`, the growth in assay [1] is 104% and 107%; in assay [2], 114% and 95.3%; in assay [3] it was 99.2% and 125%; in assay [4], 109% and 107%; in assay [5], 107% and 109%; in assay [6], 93.5% and 97.1%. In addition, the growth is 79.7% and 96.2% in assay [7]; 119% and 81.9% in assay [8]; 110% and 116% in [9]; 105% and 111% in assay [10]; 123% and 110% in assay [11]; 42% and 104% in assay [12]. Besides, the growth in assay [13] was 112% and 110%; in assay [14], 114% and 106%; in assay [15], 118% and 114%; in [16] it was 108% and 103%; in assay [17] it was 125% and 114%; in assay [18], 110% and 109%. The growth was 106% and 95.7% in assay [19]; 99.6% and 112% in assay [20].
